# HGIII-sPLA2 inh: Blocks human group III sPLA2 activity. inhibition, % at 12.2 µM. Q9NZ20. AID 743126. actives 0.56% (n = 370,000). QFRET BODIPY PC-A2 liposome hydrolysis, fluorescence;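 active = inhibition above mean plus 3 SD of compounds lying within the high and low control bounds, cut at about 19% in these data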;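 note: 0% = median of test compound wells and 100% = no enzyme DMSO wells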
# HTR5A inv ag: HTR5A inverse agonism, opioid heterodimer counter-screen | P47898 | HTR5A cell line, luminescence | inhibition, % at 9.3 µM | actives 0.083% (n = 340,000) | AID 504634; in the data active = inhibition mostly above about 23%, no sharp cut-off; inactive = mostly below about 18%;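 note: 0% = cells with DMSO and 100% = no-cell wells with DMSO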
# Target sequence (P47898 whole entry, looked up): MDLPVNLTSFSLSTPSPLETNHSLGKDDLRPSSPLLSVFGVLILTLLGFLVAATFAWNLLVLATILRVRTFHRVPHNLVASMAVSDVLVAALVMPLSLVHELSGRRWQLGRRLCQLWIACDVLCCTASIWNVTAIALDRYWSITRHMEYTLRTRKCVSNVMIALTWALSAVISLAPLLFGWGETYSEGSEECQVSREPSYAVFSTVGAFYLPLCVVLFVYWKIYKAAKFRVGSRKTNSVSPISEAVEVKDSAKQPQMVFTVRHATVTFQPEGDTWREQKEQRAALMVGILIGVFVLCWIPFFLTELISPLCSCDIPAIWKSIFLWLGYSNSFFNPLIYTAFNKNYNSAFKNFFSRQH
# m5-HT2A agonist: agonists of mouse serotonin 5-HT2A receptor (HTR2A); actives 0.66% (n = 360,000); CHO-K1 mHTR2A beta-arrestin complementation, luminescence; percent of 30 µM serotonin response; activation, % at 7.6 µM; AID 624169; P35363;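 active = activation above a run cutoff, the mean activation of all tested compounds plus 3 SD, cut at about 14% in these data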;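 note: 0% = plate median of compound wells and 100% = 30 µM serotonin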
# OPRM1-OPRD1 inv: inverse agonists of human mu-delta opioid receptor heterodimerization; P35372+P41143; actives 0.21% (n = 340,000); inhibition, % at 9.3 µM; cell-based MOR-DOR heterodimer luminescence, inverse agonism; in the data active = inhibition above about 22%, passing the limit was not always enough;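 note: 0% = cells with DMSO and 100% = wells without cells with DMSO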
# OPRM1-OPRD1 ag: OPRM1-OPRD1 heterodimerization agonism | actives 0.3% (n = 340,000) | activation, % at 9.3 µM | cells, luminescence | P35372+P41143; in the data active = activation above about 18%;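 note: 0% = vehicle-treated cells and 100% = reference agonist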
# HTR5A ag ctr: activates human HTR5A in OPRM1-OPRD1 agonist counter-screen | P47898 | HTR5A agonist assay, luminescence, cell-based | activation, % at 9.3 µM | actives 0.61% (n = 340,000) | AID 504692; in the data active = activation mostly above about 9.5%, no sharp cut-off; inactive = mostly below about 7.6%;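 note: 0% = cells with vehicle only and 100% = reference agonist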
# OPRM1 ag: activates human mu opioid receptor in HTR2A counterscreen; shares compounds with m5-HT2A agonist; U2OS OPRM1 beta-arrestin PathHunter, luminescence; DMSO 0%, DAMGO 9.3 µM 100%; activation, % at 9.3 µM; actives 5.3% (n = 2,300); AID 624380;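 active = mean activation above the mean of DMSO-only wells plus 3 SD, cut at about 0.5% in these data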
# HTR2A ag conf: confirmation of mouse HTR2A serotonin receptor agonists. shares compounds with m5-HT2A agonist. activation, % at 7.6 µM. AID 624381. actives 19% (n = 2,300). CHO-K1 PathHunter beta-arrestin recruitment, luminescence; DMSO 0%, 30 µM serotonin 100%;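 active = mean activation across triplicates above the hit threshold derived in the original primary screen, cut at about 15% in these data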
# Starred values were filed as active, the others as inactive; · = no result given. Rows were chosen to be rich in hits. Some 2.2% of all compounds tested hit in one or more screens of this group.
SMILES,HGIII-sPLA2 inh,HTR5A inv ag,m5-HT2A agonist,OPRM1-OPRD1 inv,OPRM1-OPRD1 ag,HTR5A ag ctr,OPRM1 ag,HTR2A ag conf
CCC(C)N(C(=O)CNc1nnnn1-c1ccccc1)C(C)CC (stereo not given),11.8,·,·,·,·,·,·,·
COC(=O)C12C=C3CC(C)=C3C(=O)N1Cc1[nH]c3ccccc3c1C2 (stereo not given),-9.0,·,·,·,·,·,·,·
COc1ccccc1C(=O)N1CCC(Oc2cccnc2)CC1,7.0,·,·,·,·,·,·,·
CCOC(=O)c1ccc(N=c2sc(C(=O)OC)cc(=O)n2CCCN2CCOCC2)cc1,4.3,-2.1,-3.1,0.2,0.0,11.0,·,·
CCCCC(=O)NC(c1ccc(N(CC)CC)cc1)c1ccc2cccnc2c1O (stereo not given),14.9,3.9,-2.4,0.5,-0.1,-1.0,·,·
Cc1ccccc1NC(=O)Cc1nc(COC(=O)COc2cccc(C)c2C)cs1,-67.6,3.7,14.6*,12.2,-2.3,-1.4,-0.7,-4.3
O=C(NC(=S)Nc1ccccc1N1CCCCC1)c1ccc(F)cc1Cl,-0.8,-12.0,16.8*,-16.5,3.1,-0.2,-0.5,-5.2
CCOc1ccc(-n2c(SCC(=O)c3ccc4ccccc4c3)nnc2-c2ccc(OC)cc2)cc1,6.8,·,·,·,·,·,·,·
Cc1cc2c3c(c1C)C1(C(=O)N3C(C)(C)CC2C)C(C#N)=C(N)Oc2cc(O)ccc21 (stereo not given),-50.6,5.2,25.0*,-2.7,0.5,4.8,-0.5,2.7
CCc1ccccc1NC(=O)c1ccccc1N1C(=O)C2C3C=CC(C3)C2C1=O (stereo not given),2.3,-7.5,16.3*,15.5,-2.9,-1.6,-0.5,1.3
CCOC(=O)c1ccc2c(c1)n(CC)c(/C=C/N(C)c1ccccc1)[n+]2CC,1.8,-10.3,2.0,-0.2,0.0,2.1,·,·
CCCS(=O)(=O)NC(=O)C1(C)CCN(C(=O)c2cc(F)cc(F)c2)C1 (stereo not given),5.4,·,14.7*,·,·,·,-0.7,-6.5
COc1ccc(C(=O)CSc2nnc(-c3n[nH]c4c3CCC4)n2N)cc1OC,-4.0,·,·,·,·,·,·,·
COc1ccc(C2=CC(c3sccc3C)n3nnnc3N2)cc1 (stereo not given),-10.4,-10.2,15.0*,11.5,-1.9,-0.1,0.1,2.1
OCC[C@@H]1C[C@H](O)[C@@H](O)[C@@]2(OCCCc3cc(C(F)(F)F)ccc32)O1,-4.2,·,14.7*,·,·,·,-0.3,6.9
O=C1CC(=O)Nc2cc(S(=O)(=O)N3CCOc4ccccc43)ccc2N1,-9.4,6.8,25.6*,9.7,-1.6,6.3,-0.7,-2.2
O=C(Nc1ccc2[nH]ccc2c1)c1cccs1,3.4,-18.5,15.2*,4.8,-0.8,6.9,0.9*,2.1
Cc1ccc2c(c1)C1CS(=O)(=O)N(Cc3ccccc3)C(=O)N1C2 (stereo not given),1.5,·,·,·,·,·,·,·
Cc1c(C)c2ccc(OCC(=O)Nc3ccccn3)cc2oc1=O,1.2,-10.8,17.8*,9.3,-1.9,2.9,-0.7,-2.7
O=C(CN1C(=O)NC2(CCCC2)C1=O)NCc1ccc(Cl)cc1,8.6,-3.7,19.3*,16.5,-4.2,-0.7,-0.5,-2.3
Cc1cc(NS(=O)(=O)c2ccc(NC(=O)CSc3nnc(-c4ccco4)n3-c3ccc(Cl)cc3)cc2)nc(C)n1,-32.0,·,·,·,·,·,·,·
O=[N+]([O-])c1ccccc1-c1nc(-c2ccc(Br)o2)no1,-0.4,14.8,-4.6,-15.8,3.0,-0.2,·,·
CCOC(=O)[C@]12CCCCC/C=C\1N(Cc1ccc(OC)cc1)C(=O)[C@H]2CC(=O)NCC1CCCCC1,6.0,·,·,·,·,·,·,·
Cc1ccccc1N/C(=N/S(=O)(=O)c1ccccc1)c1ccc(F)cc1,4.2,9.1,4.4,12.6,-2.5,-4.9,·,·
COc1ccc2c3c([nH]c2c1)[C@]1(CCNC=O)Nc2ccccc2C1=NCC3,12.7,·,·,·,·,·,·,·
SMILES,HGIII-sPLA2 inh,HTR5A inv ag,m5-HT2A agonist,OPRM1-OPRD1 inv,OPRM1-OPRD1 ag,HTR5A ag ctr,OPRM1 ag,HTR2A ag conf
CCOc1ccc(S(=O)(=O)N2CN3CCN(C3)C2)cc1,14.8,-14.3,1.0,9.5,-1.7,2.2,·,·
CCCCN1CN2Cc3cc(OC)ccc3C2CS1(=O)=O (stereo not given),7.2,·,·,·,·,·,·,·
CCN(CC(=O)Nc1ccc2c(c1)OCCO2)C(=O)CC(NC(C)=O)c1ccccc1 (stereo not given),1.4,-11.2,17.6*,-7.2,1.1,1.4,-0.7,-3.0
C[C@@H](O)C#Cc1ccc2c(c1)O[C@H](CN(C)C(=O)Nc1ccccc1)[C@@H](C)CN([C@@H](C)CO)S2(=O)=O,3.6,·,14.7*,·,·,·,-0.2,8.4
COC(=O)[C@]12C[C@H](CC(=O)NCc3cccc(C(F)(F)F)c3)C(=O)N(Cc3ccco3)C1=C[C@H](C1CCCC1)O[C@@H]2C,-16.6,·,·,·,·,·,·,·
N#Cc1sc2nc3c(c(-c4ccco4)c2c1N)CCCC3,-5.7,-20.2,18.6*,-66.9,11.3,6.2,0.2,2.4
CCCCNc1c(-c2cccnc2)nc2nc(C)cc(C)n12,0.8,·,20.2*,·,·,·,-0.5,-4.4
Nc1cc(=O)[nH]c(SCc2csc(-c3ccccc3)n2)n1,1.6,-16.3,18.8*,-0.3,0.1,1.8,-0.5,-3.3
Cc1ccc(NC(=S)NNC(=S)Nc2ccc(C)cc2)cc1,8.6,-11.6,0.4,-15.9,3.1,2.8,·,·
Oc1ccc(Cl)cc1N=Cc1sc2ccccc2c1Cl,3.9,-7.5,-0.1,-24.5,4.9,2.9,·,·
CC(=O)NC1CCCCN(C)C1=O (stereo not given),5.7,·,·,·,·,·,·,·
COc1c2c(cc3ccc(=O)oc13)CCO2,-0.2,-5.7,21.2*,6.2,-1.2,1.5,-0.5,-1.5
COC(=O)[C@]12C[C@H](CC(=O)N3CCN(C(=O)C4CC4)CC3)C(=O)N(Cc3ccc(Cl)cc3Cl)C1=C[C@H](C(C)C)O[C@@H]2C1CC1,-13.9,·,·,·,·,·,·,·
COc1ccc2c(CC(=O)OCC(=O)N3CCc4ccccc43)coc2c1,-9.2,-6.0,15.9*,9.5,-1.8,1.1,-0.4,-4.8
Cc1cc(N(CN2CCCC2=O)C(=O)c2ccccc2)no1,2.6,-6.8,18.9*,6.0,-1.3,0.7,-0.5,-3.8
COc1cccc(/C=N/NC(=O)c2cccc(N3CCCC3=O)c2)c1,0.2,-8.3,15.4*,-1.7,0.2,0.2,-0.4,-2.7
Cc1cc(C(O)c2ncc(-c3ccc(Oc4ccccc4)cc3)[nH]2)ccc1F (stereo not given),-5.0,·,21.0*,·,·,·,-0.1,-6.0
CC(C)=CC([C@]12C[C@H](CO)N[C@@H]1Nc1ccccc12)S(=O)(=O)c1ccccc1 (stereo not given in full),-5.6,·,·,·,·,·,·,·
CCN(CC)CCn1c(NC(=O)c2ccc(C)cc2)nc2ccccc21,-0.7,·,25.1*,·,·,·,·,7.5

# High-throughput results: PubChem, The Scripps Research Institute Molecular Screening Center
